Measured values as given in PubChem BioAssay.

What follows are compounds tested against Tumor necrosis factor receptor superfamily member 10B (Homo sapiens) (UniProt O14763) (assay: viability loss of caspase-8 NB7 cells with TRAIL – with/without TRAIL, luminescence panel, confirmation (AID 651596)). Details: NB7 neuroblastoma + caspase-8, TRAIL sensitization, NB7 Caspase-8, with TRAIL, mean of runs, at 10 µM, stronger effect = higher value.
Tumor necrosis factor receptor superfamily member 10B (Homo sapiens), sequence (O14763 whole entry, looked up): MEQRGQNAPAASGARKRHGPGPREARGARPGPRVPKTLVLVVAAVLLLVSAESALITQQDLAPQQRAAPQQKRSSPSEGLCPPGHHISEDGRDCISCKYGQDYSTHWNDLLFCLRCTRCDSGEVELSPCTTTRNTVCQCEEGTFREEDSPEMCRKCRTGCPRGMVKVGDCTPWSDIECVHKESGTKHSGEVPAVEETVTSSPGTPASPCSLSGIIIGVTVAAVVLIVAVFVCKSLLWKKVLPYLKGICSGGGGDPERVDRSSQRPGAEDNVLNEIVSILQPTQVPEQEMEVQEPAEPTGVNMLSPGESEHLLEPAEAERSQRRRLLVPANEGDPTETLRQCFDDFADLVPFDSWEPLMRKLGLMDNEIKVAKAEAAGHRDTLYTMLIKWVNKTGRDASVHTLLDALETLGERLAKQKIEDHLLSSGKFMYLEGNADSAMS

SMILES	activity
Cc1cc(C)c2sc(N(CCCN(C)C)C(=O)c3ccc(S(=O)(=O)N4CCc5ccccc5C4)cc3)nc2c1	93.1%
CN(C)c1ccc(-c2nc3ccccn3c2/N=C/c2ccc(Br)cc2)cc1	69.3%
COc1ccc(/C=C2/Sc3ccc(C(=O)NCCN4CCCCCC4)cc3NC2=O)cc1	67.8%
CN(C)CCCN(C(=O)/C=C/c1cccs1)c1nc2c(F)cccc2s1	56.7%
COC(=O)c1ccc2c(c1)C(C)(C)C(/C=C/c1ccc(O)cc1)=[N+]2C	43.9%
Brc1ccc(-c2nnc3sc(CN4CCC5(CC4)OCCO5)cn23)cc1	68.3%
COc1ccccc1/C=C/C1(C(=O)NC2CCCC2)CC(=O)N1c1ccc(F)cc1 (stereo not given)	98%
FC(F)(F)c1nnc(-c2ccccc2)nc1Sc1ccc(Cl)cc1	42.7%
CC1(C)N=C(N)N=C(N)N1c1cccc(C#N)c1	81.8%
O=C(Cn1c2ccccc2c(=O)c2ccccc21)N/N=C/c1cc([N+](=O)[O-])ccc1N1CCCCCC1	49.8%
C/C(=N\NC(=O)COc1ccc(C(C)(C)C)cc1)c1cc2ccccc2o1	89.2%
COc1ccc(C(=O)Nc2nc3ccccc3[nH]2)cc1	96.3%
CC(C)(C)OC(=O)NCc1ccc(CNC(=O)c2[nH]cnc2C(=O)Nc2ccccc2F)cc1	43.6%
Cc1occc1C(=O)O/N=C(\N)c1ccccc1	89.7%
CC(C)c1nnc(NC(=O)c2nc(S(=O)(=O)Cc3ccc(F)cc3)ncc2Cl)s1	72.9%
NC(=O)c1ccsc1NC(=O)c1ccc2c(c1)CCCC2	89.5%
O=C1CN(C(=O)Cn2ncc(Cl)c(Cl)c2=O)c2ccccc2N1	99.4%
CCN1CCN(CCCNC(=O)c2ccc3c(c2)NC(=O)/C(=C\c2cccc(C)c2)S3)CC1	41.4%
O=C(Nc1ncc(Cc2ccccc2)s1)c1cccs1	74.1%
COc1ccc2oc(C(=O)Nc3nc4ccccc4[nH]3)c(C)c2c1	89.7%

SMILES	activity
Fc1cccc(C2NN=C(c3ccccc3)S2)c1 (stereo not given)	58.6%
COc1ccc(/C=N/Nc2cc(C)nc(-n3nc(C)cc3C)n2)c(OC)c1	6.72%
O=C(Nc1nc2ccccc2[nH]1)c1ccccc1OC(F)F	76%
CCCCC[C@@H](C)N1C[C@H](COCc2ccccc2)Oc2cc(N3CC[C@H](N(C)C)C3)ccc2S1(=O)=O	12%
Cc1nn(-c2ccccc2)c(Cl)c1CN(C(=O)CCl)c1ccc(Cl)cc1	99.3%
O=C(Nc1nc2c(F)cc(F)cc2s1)c1ccccn1	61.9%
O=C(Nc1cccc(O)c1)c1cc(-c2ccccc2Cl)on1	82.2%
Cc1ccc(C(=O)N/N=C\c2ccc[nH]2)cc1[N+](=O)[O-]	80.7%
COc1ccc(CCNc2cc(N3CCN(C(=O)c4ccccc4F)CC3)ccc2[N+](=O)[O-])cc1OC	73.7%
COc1ccc(C2C(C(=O)N3CCN(c4ccccc4)CC3)c3ccccc3C(=O)N2C)cc1OC (stereo not given)	71.8%
COC(=O)c1ccc(N/C=C/C(=O)c2ccccc2)cc1	61.3%
Cc1csc(N/N=C/c2ccccn2)n1	59.2%
CC(C)Sc1cc(Cl)nc(NC(=O)Nc2ccccc2)n1	98.4%
CC(C)CC(N)c1csc(NC(=O)c2cc(C(C)(C)C)nn2Cc2ccccc2)n1 (stereo not given)	70%
Oc1ccc(-c2cn3cc(C(F)(F)F)ccc3n2)cc1	89.1%
Cc1ccc(C(=O)Nc2nc3c(s2)CCCC3)o1	70.4%
c1cc(-c2cc3cc(N4CCOCC4)ccc3o2)cs1	77.3%
Cc1ccc(NC2=Nc3ccccc3CS2)cc1	57.4%
CCS(=O)(=O)c1ncc(Cl)c(C(=O)Nc2ccc(C)cc2)n1	78.6%
COC(=O)c1cccc(NC(=O)c2cc3ccccc3o2)c1	57.4%
